Activity calls are given as the source filed them.
biological target: E3 ubiquitin-protein ligase XIAP (Homo sapiens) (UniProt P98170); assay: small molecules binding XIAP protein – biophysical, small-molecule microarray, fluorescence 635 nm, primary screen (AID 1181); conditions: higher = more signal;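 note: score merges 667 nm emission and signal to noise over triplicate slides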
Sequence (P98170 whole entry, looked up): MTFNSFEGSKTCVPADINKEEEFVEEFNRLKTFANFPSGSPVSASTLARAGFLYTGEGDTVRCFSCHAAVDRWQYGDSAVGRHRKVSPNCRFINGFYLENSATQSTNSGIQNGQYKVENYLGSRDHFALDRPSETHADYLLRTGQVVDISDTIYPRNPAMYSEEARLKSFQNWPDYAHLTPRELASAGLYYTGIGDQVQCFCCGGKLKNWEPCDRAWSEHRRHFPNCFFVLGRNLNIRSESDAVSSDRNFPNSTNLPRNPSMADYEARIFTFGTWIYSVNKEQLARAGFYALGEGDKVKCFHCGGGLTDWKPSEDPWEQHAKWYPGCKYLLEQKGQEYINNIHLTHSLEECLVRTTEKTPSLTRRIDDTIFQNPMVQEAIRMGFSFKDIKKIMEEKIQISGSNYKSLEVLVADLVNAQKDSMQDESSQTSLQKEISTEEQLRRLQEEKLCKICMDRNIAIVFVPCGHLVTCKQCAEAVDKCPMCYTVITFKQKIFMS

Compound	composite z-score
CCOC(=O)C1=CC[C@@H](c2cc(Cl)ccc2Cl)N(S(=O)(=O)c2ccc(C)cc2)[C@H]1c1ccc(OC)cc1	0.179
C=C(CCCC)C(=O)CC[C@@H](OC(=O)c1ccccc1-c1ccccc1C(=O)O)c1cccc(OCCO)c1	-0.23
CC(C)(C)OC(=O)CC[C@@]1(C(=O)O)N=C(c2ccc(OCCCO)cc2)O[C@@H]1c1ccccc1CN=[N+]=[N-]	0.492
O=C1C[C@]2(c3ccc([N+](=O)[O-])cc3)C(=O)N(Cc3ccccc3)c3cc(CO)ccc3[C@H]2N1CC12CC3CC(CC(C3)C1)C2	-0.133
O=C(CS)NCCCCCCNC(=O)[C@@H]1C[C@@H]2C(=O)N3CCC[C@H]3C(=O)N2[C@@H]1c1cccc(OCCO)c1	0.0022
CN(C)CCCCNC(=O)[C@H]1C[C@H]2C(=O)N[C@@H](CCCCN(C)C)C(=O)N2[C@H]1c1cccc(OCCO)c1	-0.0559

test system: XIP peptide (Xip251-270) binding; assay: XIP fragment 251-270 binding compounds – biochemical, small-molecule microarray, fluorescence 635/667 nm, 0.1 µg/mL protein, primary screen (AID 1182); conditions: fluorescent protein binding, 635 nm, higher = more signal, called active from +8 up or from −8 down

Compound	composite z-score
COCC(=C=CC[C@H](O)c1ccc(OCCO)cc1)C[C@H](O)COCc1ccccc1	-0.0114 (inactive)
O=C1NC(=O)C2C1C=CC(C(O)c1cc(C(F)(F)F)cc(C(F)(F)F)c1)N2Nc1ccc(Cl)cc1Cl (configuration not stated)	1.75 (inactive)
COC(=O)[C@H](Cc1ccccc1)N1CC(/C=C/C2CC2)=C[C@@H]1[C@@H](O)Cc1ccccc1	0.971 (inactive)
NC(=O)NCC#Cc1ccc2c(c1)[C@]1(C(=O)N2)[C@H](C(=O)Nc2nc3ccccc3s2)[C@H]2C(=O)O[C@H](c3ccccc3)[C@H](c3ccccc3)N2[C@@H]1c1ccc(O)cc1	0.207 (inactive)
O=C1O[C@@H](c2ccccc2)[C@@H](c2ccccc2)N2[C@@H](c3ccc(O)cc3)[C@]3(C(=O)Nc4ccc(C#CC5=CCCCC5)cc43)[C@@H](C(=O)N3CCN(c4ncccn4)CC3)[C@H]12	-0.168 (inactive)
CC(=O)NCCCC[C@@H]1NC(=O)[C@@H]2C[C@H](C(=O)O)[C@H](c3ccc(O)cc3)N2C1=O	3.54 (inactive)
COc1cc(CO)cc(I)c1O[C@H]1C=C(C(=O)NCCO)C[C@@H](NCc2ccccc2F)[C@@H]1O	-0.346 (inactive)
O=C1NCC(=O)N2[C@@H]1C[C@@H](C(=O)O)[C@H]2c1ccc(O)cc1	1.26 (inactive)
COC(=O)[C@@]1(Cc2ccc(F)cc2)[C@H]2c3cc(C(=O)N4CCCC4)n(CCF)c3C[C@H]2CN1C(=O)c1ccccc1	2.43 (inactive)
C[C@]1(C(=O)O)c2ccccc2C(=O)N(Cc2ccccc2)[C@H]1c1ccc(CO)cc1	-0.339 (inactive)
CCOC(=O)C[C@H]1[C@H](OC(=O)c2ccc(-c3ccccc3)cc2)[C@@H](NC(=O)C2CCCCC2)c2cc(OCCCO)ccc2N1C(=O)c1ccccc1	-0.264 (inactive)
O=C1O[C@@H](c2ccccc2)[C@@H](c2ccccc2)N2[C@@H](c3ccccc3OCCO)[C@]3(C(=O)Nc4ccccc43)[C@@H](C(=O)NC[C@H](O)c3ccccc3)[C@H]12	1.42 (inactive)
C=CC1c2cc(O)c(OC)cc2CCN1Cc1sc2ccccc2c1Cl (configuration not stated)	0.51 (inactive)
CC(C)CN1C(=O)[C@@]2(c3ccc([N+](=O)[O-])cc3)CC(=O)N(CC34CC5CC(CC(C5)C3)C4)[C@@H]2c2ccc(CO)cc21	0.141 (inactive)
COCCOC(=O)N1C(=O)[C@@]2(c3cc(C#Cc4ccc(OC)cc4)ccc31)[C@H](C(=O)N1CCN(c3ncccn3)CC1)[C@H]1C(=O)O[C@H](c3ccccc3)[C@H](c3ccccc3)N1[C@@H]2c1ccccc1OCCO	-0.148 (inactive)
CCOC(=O)C[C@H]1[C@H](OC(=O)Cc2ccc3c(c2)OCO3)[C@@H](NC(=O)Cc2ccc(OC)cc2)c2cc(OCCCO)ccc2N1C(=O)c1ccccc1	1.08 (inactive)
[N-]=[N+]=Nc1ccccc1C[C@]1(C(=O)NCc2ccccc2)N=C(c2ccc(OCCCO)cc2)O[C@H]1c1ccccc1	0.222 (inactive)
COC(=O)Cn1c(C(=O)N2CCCC2)cc2c1C[C@H]1CN(C(=O)c3ccccc3)[C@@](Cc3ccc(F)cc3)(C(=O)OC)[C@@H]21	0.243 (inactive)
COc1ccc(NN2C(C(O)c3ccco3)C=CC3C(=O)N(C4CCCCC4)C(=O)C32)cc1 (configuration not stated)	0.902 (inactive)
CCCCN1CC=CC23O[C@@H]4C=CCOC(=O)[C@@H]4[C@H]2C(=O)N(C(C)CO)[C@@H]3C1=O (some centres not stated)	-0.161 (inactive)
COc1ccc(NC(=O)O[C@H]2[C@H](OC(=O)Nc3ccc4c(c3)OCO4)[C@@H](OC(=O)Nc3ccc4c(c3)OCO4)[C@@H](OC)O[C@@H]2CO)cc1	1.61 (inactive)

Reference: PubChem BioAssay
